Experimental data published in PubChem BioAssay.
A number with no mark means an inactive call. Activity calls are given as the source filed them. How the calls were made is not given here. Residues, ends and D or L forms follow the SMILES beside them.

Test system: Aerobactin synthetase IucA (Klebsiella pneumoniae hvKP1)
Experiment: IucA enzyme inhibition, primary screen, biochemical, Spectrum library (AID 1346200);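 further: 100% = wells without compound and 0% = wells lacking enzyme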
Details: malachite green pyrophosphate, A620, at 8 µM, stronger effect = lower value

Compound	activity remaining
O=C(O[C@@H]1Cc2c(O)cc(O)cc2O[C@@H]1c1cc(=O)c(O)c2c(O)c(O)cc([C@H]3Oc4cc(O)cc(O)c4C[C@H]3O)c2c1)c1cc(O)c(O)c(O)c1	106%
NC(CSCSCC(N)C(=O)O)C(=O)O (stereo not given)	95.5%
O=c1c(O)cccc2c([C@H]3Oc4cc(O)cc(O)c4C[C@@H]3O)cc(O)c(O)c12	99.4%
COc1c2ccoc2c(OC)c2oc(=O)ccc12	121%
COc1ccc(CCN(C)CCCC(C#N)(c2ccc(OC)c(OC)c2)C(C)C)cc1OC (stereo not given)	97.5%
O=C1O[C@@H](CO)[C@H](O)[C@@H](O)[C@@H]1O	113%
CCCc1nc2c(C)cc(-c3nc4ccccc4n3C)cc2n1Cc1ccc(-c2ccccc2C(=O)O)cc1	123%
CC1(C)S[C@@H]2[C@H](NC(=O)[C@H](NC(=O)N3CCNC3=O)c3ccccc3)C(=O)N2C1C(=O)O (stereo not given in full)	95.7%
CCCCCCOc1ccccc1C(N)=O	96.8%
O=C1OC(c2ccc(O)cc2)(c2ccc(O)cc2)c2ccccc21	115%
COc1ccc(-c2cc(=O)c3c(O)c(OC)c(O[C@H]4O[C@H](CO[C@@H]5O[C@@H](C)[C@H](O)[C@@H](O)[C@H]5O)[C@@H](O)[C@H](O)[C@H]4O)cc3o2)cc1	109%
OC[C@@H](O)[C@@H](O[C@@H]1O[C@H](CO)[C@@H](O)[C@H](O)[C@H]1O)[C@H](O)[C@@H](O)CO	96.4%
O=C(CCCCCCCCCCCCC1CCCC1)Nc1ccc(S(=O)(=O)c2ccc(NC(=O)CCCCCCCCCCCCC3CCCC3)cc2)cc1	94.8%
NC(=O)c1ccc[n+]([C@@H]2O[C@H](COP(=O)([O-])OP(=O)(O)OC[C@H]3O[C@@H](n4cnc5c(N)ncnc54)[C@H](OP(=O)(O)O)[C@@H]3O)[C@@H](O)[C@H]2O)c1	101%
CC(=O)Oc1ccc2c(c1OC(C)=O)OCC1(O)Cc3c(cc(OC(C)=O)c(OC(C)=O)c3OC(C)=O)C21 (stereo not given)	111%
C=C[C@@](C)(O)CCC1C(=C)C[C@H](OC(C)=O)C2C(C)(C)CCCC12C (stereo not given in full)	118%
C[C@]12CCC3c4ccc(O)cc4CCC3C1CC[C@@H]2OC(=O)CCC1CCCC1 (stereo not given in full)	124%
CC(=O)O[C@]1(C(C)=O)CCC2C3C[C@H](C)C4=CC(=O)CC[C@]4(C)C3CC[C@@]21C (stereo not given in full)	95.7%
CC(=O)OC1CCC23CC1(C)CCC2C(C)(C)CC3OC(C)=O (stereo not given)	105%
COc1cc(O)c(C(=O)c2ccccc2)cc1O	107%

Compound	activity remaining
O=C(O[C@@H]1Cc2c(O)cc(O)cc2O[C@@H]1c1cc(O)c(O)c(O)c1-c1c([C@H]2Oc3cc(O)cc(O)c3C[C@H]2OC(=O)c2cc(O)c(O)c(O)c2)cc(O)c(O)c1O)c1cc(O)c(O)c(O)c1	111%
Oc1cc2c(cc1O)C(c1ccccc1)CNCC2 (stereo not given)	88.1%
O=C(OOC(=O)c1ccccc1)c1ccccc1	113%
O=C(O)[C@@H](S)[C@@H](S)C(=O)O	49.3% (active)
O=c1[nH]c2cc(Cl)c(Cl)cc2[nH]c1=O	121%
COc1cc(O)c2c(=O)cc(C)oc2c1CC=C(C)C	83.4%
OC[C@H]1O[C@@](CO)(O[C@@H]2O[C@H](CO)[C@@H](O)[C@H](O)[C@H]2O)[C@@H](O[C@@H]2O[C@H](CO)[C@@H](O)[C@H](O)[C@H]2O)[C@@H]1O	82.4%
NC1(C(=O)O)CCCC1	117%
CCCCCC(O)C1C(=O)OC(C)C(O)/C=C/C=C/C=C/C=C/C=C(\C)C(O)CC(O)CC(O)CC(O)CC(O)CC(O)CC1O (stereo not given)	118%
CC(=O)OCC(COC(C)=O)OC(C)=O	126%
O=C(/C=C/C(=O)Oc1ccccc1C(=O)O)Oc1ccccc1C(=O)O	92%
CC(C)(O)CC[C@@H](O)[C@](C)(O)C1CC[C@@]2(O)C3=CC(=O)C4C[C@@H](O)[C@@H](O)C[C@]4(C)C3CC[C@]12C (stereo not given in full)	102%
C=C[C@@H](C1=CC(=O)C(OC)=C(OC)C1=O)c1ccccc1	128%
CCCc1cc(=O)[nH]c(=S)[nH]1	120%
NC(=O)c1cc[n+](CC2=C(C(=O)O)N3C(=O)C(NC(=O)C(c4ccccc4)S(=O)(=O)[O-])C3SC2)cc1 (stereo not given)	117%
CC(C)c1c(O)c(-c2cc3c(c(C(C)C)c2O)CCC2C(C)(C)CCC[C@]32C)cc2c1CCC1C(C)(C)CCC[C@]21C (stereo not given in full)	102%
C#C[C@]1(O)CCC2C3CCC4=C(CCC(=O)C4)C3CC[C@@]21C (stereo not given in full)	109%
COC(=O)[C@H](Cc1ccccc1)NC(=O)[C@@H](N)CC(=O)O (H-Asp-Phe-OMe)	104%
CCCCCCCCCCCCCCCC(=O)OC[C@H](NC(=O)C(Cl)Cl)[C@H](O)c1ccc([N+](=O)[O-])cc1	95.5%
CCC(Cc1c(I)cc(I)c(N)c1I)C(=O)O (stereo not given)	103%
